The results in this text go back to PubChem BioAssay.

Each structure is given as a SMILES string.

Chain of NADPH oxidase 5 (Homo sapiens) (Q96PH1 whole entry, looked up): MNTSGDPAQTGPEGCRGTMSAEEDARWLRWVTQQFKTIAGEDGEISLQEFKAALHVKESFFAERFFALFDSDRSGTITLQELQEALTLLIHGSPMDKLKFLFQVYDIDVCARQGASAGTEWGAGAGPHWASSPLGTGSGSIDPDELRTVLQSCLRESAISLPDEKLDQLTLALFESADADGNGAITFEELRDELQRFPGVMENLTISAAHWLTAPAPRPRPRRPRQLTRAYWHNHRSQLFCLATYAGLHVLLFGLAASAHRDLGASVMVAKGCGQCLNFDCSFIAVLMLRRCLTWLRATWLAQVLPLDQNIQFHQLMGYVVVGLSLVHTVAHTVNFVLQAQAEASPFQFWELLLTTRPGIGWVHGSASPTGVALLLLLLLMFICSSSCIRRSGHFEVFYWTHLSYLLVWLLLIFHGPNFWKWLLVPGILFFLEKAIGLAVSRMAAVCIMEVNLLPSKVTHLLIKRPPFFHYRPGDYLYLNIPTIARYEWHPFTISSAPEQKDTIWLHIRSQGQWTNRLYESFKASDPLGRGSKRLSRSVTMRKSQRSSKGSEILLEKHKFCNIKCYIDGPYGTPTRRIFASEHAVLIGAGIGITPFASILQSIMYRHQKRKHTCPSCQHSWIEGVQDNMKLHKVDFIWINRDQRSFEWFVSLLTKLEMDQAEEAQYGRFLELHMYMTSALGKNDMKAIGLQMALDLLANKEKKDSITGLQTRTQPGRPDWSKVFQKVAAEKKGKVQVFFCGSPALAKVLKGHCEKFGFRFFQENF

This assay has as its target NADPH oxidase 5 (Homo sapiens) (UniProt Q96PH1). The assay can be described thus: compounds shifting NOX5 Amplex Red fluorescence – cell-based, HEK293-NOX5, NOX inhibitor project, primary screen (AID 1161). Particulars: HEK293-NOX5, ionomycin, 45 min, higher = more signal.
As to `COC(=O)C1(Cc2ccccc2)C=C2C(=C(C(C)C)C(=O)C2C)CN1` (stereo unspecified), the z-score was -4.04.
To `Cc1c(NC(=O)/C(C#N)=C/C=C/c2ccccc2[N+](=O)[O-])c(=O)n(-c2ccccc2)n1C` belongs 0.657.
To `[N-]=[N+]=NCc1ccccc1C[C@@]1(C(=O)NCCN2CCOCC2)N=C(c2ccc(OCCCO)cc2)O[C@@H]1c1ccccc1N=[N+]=[N-]` belongs -2.32.
The value for `C[n+]1ccc(CCCO)cc1` was -1.72.
As for `CN1C(=O)C2C=CC(C(O)c3c(F)cccc3Cl)N(Nc3ccccc3)C2C1=O` (stereo unspecified), the z-score was -2.51.
The value for `C=C[C@@H](C)[C@H](OC(=O)Nc1ccc(SC)cc1)c1ccc(OCCO)cc1` was -0.18.
In the case of `CC(C)C(O)C1C=CC2C(=O)N(C)C(=O)C2N1N(c1ccccc1)c1ccccc1` (stereo unspecified), the z-score was -0.828.
The value for `O=C1c2ccccc2[C@](Cc2ccccc2I)(C(=O)NCc2ccccc2)[C@H](c2ccc(CO)cc2)N1C1CCCCC1` was 1.35.
Turning to `CC(=O)n1cc(C(O)C2C=CC3C(=O)N(Cc4ccccc4)C(=O)C3N2n2cnnc2)c2ccccc21` (stereo unspecified), the z-score is -0.392.
With `COc1cc2c(cc1OC)CN(C(=O)[C@H]1[C@@H]3C(=O)O[C@@H](c4ccccc4)[C@@H](c4ccccc4)N3[C@@H](c3ccc(OCCO)cc3)[C@]13C(=O)Nc1ccc(C#CC4(O)CCCCCC4)cc13)CC2`, the z-score amounted to 1.28.
To `O=c1cccc(-c2ccc(C(F)(F)F)cc2)o1` belongs -0.246; to `COc1ccc(C(O)C2C=CC3C(=O)N(Cc4ccccc4)C(=O)C3N2n2cnnc2)c2ccccc12` (stereo unspecified), -3.65; to `CC(C)(C)OC(=O)CC[C@]1(C(=O)NCCN2CCOCC2)N=C(c2ccc(OCCCO)cc2)O[C@H]1c1ccccc1N=[N+]=[N-]`, -1.99.
Regarding `C=CC[C@H](OC(=O)Nc1ccc(OC)cc1)c1ccc(O)c2ccccc12`, the z-score was -0.343.
The value for `COC(=O)[C@@]1(Cc2ccc(OC)cc2)[C@H]2c3cc(C(=O)N4CCCC4)n(CCc4cc5ccccc5[nH]4)c3C[C@H]2CN1C(=O)c1ccccc1` was -3.28; that for `COc1ccc(CCNC(=O)[C@@]2(Sc3ccc(C)cc3)CC(=O)N(Cc3cc(C(F)(F)F)cc(C(F)(F)F)c3)[C@@H]2c2ccc(CO)cc2I)cc1` was 0.562; that for `COc1ccc(C(O)C2C=CC3C(=O)N(C)C(=O)C3N2N2CCCCC2)cc1` (stereo unspecified) was -0.369.
The value for `COc1ccc([Si](C)(C)[C@@H]2[C@@H](CC(=O)N3CCC[C@H]3CO)O[C@]3(C(=O)N(Cc4ccc(N5C(=O)c6cccc7cccc5c67)cc4)c4ccccc43)[C@H]2C)cc1` was 4.38; that for `O=C1c2ccccc2[C@@]2(Cc3ccccc3N(C3CC3)C2=O)[C@H](c2ccc(CO)cc2)N1C1CCCCC1` was -1.45.
The value for `CCOC(=O)C1=CC[C@@H](c2cc(Cl)ccc2Cl)N(S(=O)(=O)c2ccc(C)cc2)[C@H]1c1ccc(OC)cc1` was 0.465; that for `CC=CC(O)C1C=CC2C(=O)N(C)C(=O)C2N1N1CCCCC1` (stereo unspecified) was -1.96.
`C=C(C(=O)CC[C@H](OC(C)=O)c1cccc(OCCO)c1)C(C)C`: the z-score is -1.61.
To `CC(C)C(=C=CC[C@H](O)c1ccc(OCCO)cc1)C[C@H](O)c1cc(Cl)cc(Cl)c1O` belongs -1.36; to `COc1ccc(C#Cc2ccc3c(c2)[C@]2(C(=O)N3)[C@H](C(=O)N3CCc4cc(OC)c(OC)cc4C3)[C@H]3C(=O)O[C@H](c4ccccc4)[C@H](c4ccccc4)N3[C@@H]2c2ccc(O)cc2)cc1`, -0.523.
The value for `CN1C(=O)[C@@]2(CCS(=O)(=O)c3ccccc3)N=C(c3ccc(OCCCO)cc3)O[C@H]2c2ccccc21` was -0.917.
To `CC[C@H]1C2=C3C(CC[C@H]4C(OCc5ccc(F)cc5C(F)(F)F)OC[C@](C)([C@@H]34)N(C(=O)OC(C)(C)C)C2)C2COC(=O)OCC21` (stereo partly specified) belongs -1.5; to `Cc1ccc(S[C@]2(C(=O)NCc3ccccc3)CC(=O)N(C(C)C)[C@@H]2c2ccc(CO)cc2I)cc1`, -0.199.
On to `Cc1ccc(C(C)CC(O)C2C=CC3C(=O)N(c4ccccc4)C(=O)C3N2Nc2ccc(C(C)C)cc2)o1` (stereo unspecified), for which the z-score is -3.53.
Regarding `COCCOC(=O)N1C(=O)[C@@]2(c3cc(C#Cc4ccc(OC)cc4)ccc31)[C@H](C(=O)NC[C@H](O)c1ccccc1)[C@H]1C(=O)O[C@H](c3ccccc3)[C@H](c3ccccc3)N1[C@@H]2c1ccc(O)cc1`, the z-score worked out at 0.00809.
To `COCCOC(=O)N1C(=O)[C@@]2(c3cc(C#CC4(O)CCCCCC4)ccc31)[C@H](C(N)=O)[C@H]1C(=O)O[C@H](c3ccccc3)[C@H](c3ccccc3)N1[C@@H]2c1ccc(O)cc1` belongs 0.85; to `CC1CC/C=C\[C@H]2OC34C=CCN(C(C)C)C(=O)[C@H]3N(CCCCCO)C(=O)[C@@H]4C2C(=O)O1` (stereo partly specified), 1.05.
